Measured values taken from PubChem BioAssay (NCI).
Compounds without any hit were thinned out: in the full panel of roughly 79,000, 15% have a hit. No stated cut-off is given here; in the data, active means growth inhibition above about 70%; inactive means the rest. Where a SMILES comes first, the peptide text is derived from it. The star is where a group is joined. Boc = CC(C)(C)OC(=O)*

Legend:
[1] = NCI Yeast Anticancer Drug Screen. Data for the rad50 strain (AID 155);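 further: 0% = growth of vehicle-only cultures of the same strain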; settings: S. cerevisiae rad50 strain growth inhibition; at 50.0 µM; active compounds read high
Summary of the method: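 Relative growth inhibition (compound vs vehicle) was measured in yeast with a defined repair-gene alteration.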

[2] = NCI Yeast Anticancer Drug Screen. Data for the mec2-1 strain (AID 157); settings: S. cerevisiae mec2-1 strain, at 50.0 µM, active compounds read high
Summary of the method: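 Growth inhibition is read against vehicle-treated controls after compound exposure of the mec2-1 yeast strain, which is defective in DNA damage repair or cell cycle control.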

[3] = NCI Yeast Anticancer Drug Screen. Data for the sgs1 mgt1 strain (AID 161);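 further: 0% = growth of cultures given vehicle only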; settings: S. cerevisiae sgs1 mgt1 strain, at 50.0 µM, active compounds read high
Summary of the method: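 This yeast growth screen uses a strain with defined DNA-repair lesions; compound-treated growth is compared with vehicle-treated growth.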

[4] = NCI Yeast Anticancer Drug Screen. Data for the cln2 rad14 strain (AID 165);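 further: 0% = growth equal to vehicle treated cultures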; settings: S. cerevisiae cln2 rad14 strain, at 50.0 µM, active compounds read high
Summary of the method: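 Growth inhibition, relative to vehicle-treated controls, is the read-out. The test organism is a yeast strain with defined genetic alterations, cln2 rad14.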

[5] = NCI Yeast Anticancer Drug Screen. Data for the bub3 strain (AID 167); settings: S. cerevisiae bub3 mutant strain, at 50.0 µM, active compounds read high
Summary of the method: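 Screening used yeast with an engineered genetic alteration affecting cell cycle control. Compound-exposed cultures were compared with vehicle cultures, and reduced growth was taken as inhibition.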

[6] = NCI Yeast Anticancer Drug Screen. Data for the mlh1 rad18 strain (AID 175); settings: S. cerevisiae mlh1 rad18 strain growth inhibition; at 50.0 µM; active compounds read high
Summary of the method: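 Cells of a genetically altered yeast strain, deficient in DNA damage repair, were treated with compound. Their growth was then compared with that of vehicle-treated cultures to give inhibition.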

Measured: growth inhibition

C=C1C(=O)OC2(C)CCC1CC1OC1(C)CCC=C(C)CCC2O (stereo not given)
inactive: [1] 3.7% | [2] -39.1% | [3] 17.4% | [4] 8% | [5] -17.7% | [6] -39.5%

CC[n+]1[b-](C(C)(C)C)n(/N=C/C(C)(C)C)[b-](C(C)(C)C)[n+]1CC
inactive: [1] 0.7% | [2] -13.2% | [3] -19.9% | [4] 20.4% | [5] -11.2% | [6] 4.95%

CCOC(=O)/C=C(\C)NC
inactive: [1] -27.5% | [2] -46.9% | [3] -30.9% | [4] -2.75% | [5] -47% | [6] 5.95%

O=c1[nH]c2cc([N+](=O)[O-])ccc2c2ccc(Cl)cc12
inactive: [1] 57.4% | [2] 0% | [3] 4.85% | [4] 2.75% | [5] 6.5% | [6] 27.6%

O=C1NC(=S)N(c2ccccc2)C1=O
inactive: [1] -19.4% | [2] -7.65% | [3] -24.2% | [4] -30.2% | [5] -2.5% | [6] -11.8%

O=C1NC(c2ccccc2)(c2ccccc2)C(=O)N1CCCCCCN1C(=O)NC(c2ccccc2)(c2ccccc2)C1=O
inactive: [1] 8.35% | [2] 3.45% | [3] 4% | [4] 0.25% | [5] -7.15% | [6] 18.2%

NC(=O)Nc1ccc([N+](=O)[O-])cc1
inactive: [1] 4.65% | [2] -2.9% | [3] -2.6% | [4] -51.6% | [5] -11.9% | [6] 2.05%

CSCCC(NC(=O)C(CC(C)C)NC(=O)CNC(=O)OC(C)(C)C)C(=O)N(C)C (stereo not drawn) (Boc-Gly-Leu-Met-NMe2; configuration not given here)
inactive: [1] 6.6% | [2] -5.15% | [3] -3.9% | [4] -2.8% | [5] -0.1% | [6] -3%

O=C(NCCc1ccccc1)c1ccc(Cl)cc1
inactive: [1] 6.25% | [2] 9.8% | [3] 9.9% | [4] 10.8% | [5] 26% | [6] 1.5%

COc1cc(C(=O)C/C(CCCC(=O)Nc2ccccc2[N+](=O)[O-])=N/NC(=O)c2cc3ccccc3cc2O)ccc1O
inactive: [1] 12.9% | [2] 28.1% | [3] -9.75% | [4] 23.3% | [5] 1.4% | [6] 7.85%

CC(=O)NCCc1ccc(Cl)c(Cl)c1
inactive: [1] 13.6% | [2] -4.25% | [3] -5.95% | [4] -0.6% | [5] 3.35% | [6] -3.3%

Nc1ccn(C2CC(F)C(CO)O2)c(=O)n1 (stereo not given)
inactive: [1] 19.6% | [2] 11.2% | [3] 17.2% | [4] 1.5% | [5] 7% | [6] -1.8%

COC(=O)C1(CC(=O)c2cccc3ccccc23)NC(=S)NC(=O)C1C#N (stereo not given)
inactive: [1] 0.55% | [2] 15.7% | [3] -17.4% | [4] -13.3% | [5] -0.7% | [6] -9.35%

Cc1oc2ccccc2c(=O)c1Cn1cnc2ccc([N+](=O)[O-])cc21
inactive: [1] -0.45% | [2] 10.3% | [3] 21.5% | [4] 11.8% | [5] 5.85% | [6] 10.1%

CC(=O)OCC1OC(Cl)C(OC(=O)C(Cl)(Cl)Cl)C(OC(C)=O)C1OC(C)=O (stereo not given)
inactive: [1] 2.8% | [2] 0.2% | [3] -13.6% | [4] -0.95% | [5] -2.65% | [6] -9.45%

COc1cc(C(C#N)NNc2nc(C)cc(=O)[nH]2)cc(OC)c1OC (stereo not given)
inactive: [1] -25.6% | [2] -2.75% | [3] -31.1% | [4] -5.35% | [5] -23.9% | [6] -12.9%

CCSc1nc(C)nc2c1cnn2-c1ccccc1
inactive: [1] -0.1% | [2] -6.7% | [3] -2.65% | [4] -35.6% | [5] -13.8% | [6] 1.95%

CCOC(=O)CC(O)(c1ccccc1)c1ccccc1
inactive: [1] -30.9% | [2] -47.4% | [3] 7.35% | [4] 5.1% | [5] -25.2% | [6] -31.5%

Cn1c2c(c(=O)n(C)c1=O)CCC(=O)N2
inactive: [1] 4.95% | [2] 0.7% | [3] -6.5% | [4] -32.6% | [5] -2.4% | [6] -9.4%

O=S(CC(O)(c1ccccc1)c1ccccc1)c1ccccc1 (stereo not given)
inactive: [1] 6.55% | [2] 14.4% | [3] 18% | [4] 36.2% | [5] 30.9% | [6] 23.5%

COc1ccc(C(c2cc3c(cc2O)OCO3)N2CCN(C(c3ccc(OC)cc3)c3cc4c(cc3O)OCO4)CC2)cc1 (stereo not given)
inactive: [1] 17.1% | [2] 0% | [3] 5.05% | [4] 15.1% | [5] -1.65% | [6] 19.8%

CC1(C)NC(=S)NC1=S
inactive: [1] 5.4% | [2] -6.9% | [3] -13.9% | [4] -26.9% | [5] -4.45% | [6] -4.35%

c1ccc(CC/C(=N/N=C(\CCc2ccccc2)c2ccccc2)c2ccccc2)cc1
inactive: [1] 10.7% | [2] 8.05% | [3] -13.3% | [4] -8.75% | [5] -3% | [6] 7.6%

COc1cccc2c1C1(O)C2CCCC12OCCCO2 (stereo not given)
inactive: [1] -26.3% | [2] -10.3% | [3] -50% | [4] 6.5% | [5] -29.4% | [6] -31.2%

CCOC(=O)C(Cc1ccccc1Cl)(Cc1ccccc1Cl)c1ccccc1
inactive: [1] 7.15% | [2] -17.1% | [3] -10.5% | [4] -79.5% | [5] -4.95% | [6] 1.3%

NC(=O)N/N=C/C1CCc2ccccc2C1 (stereo not given)
inactive: [1] 6.45% | [2] -10.4% | [3] -12.3% | [4] -6.2% | [5] -1.4% | [6] 1.5%

Cc1ccc(O)c(C2C=CCC2)c1 (stereo not given)
inactive: [1] 8.6% | [2] -7.25% | [3] 22.8% | [4] 7.5% | [5] -1.35% | [6] 4.2%

COc1ccccc1N=Nc1c(-c2cccs2)nn(C(=S)SC)c1C(F)(F)F
inactive: [1] -3.5% | [2] 10.2% | [3] -21.6% | [4] -3.9% | [5] 18.7% | [6] 30.8%

c1ccc(-c2nnc3nn4c(-c5ccccc5)cnnc4c3c2-c2ccccc2)cc1
inactive: [1] -0.05% | [2] -10.3% | [3] -14.8% | [4] 1.4% | [5] -6.05% | [6] 1.5%

COc1cc(C2CC(C)(OC)Oc3cc4c(cc32)OCO4)cc(OC)c1OC (stereo not given)
inactive: [1] 42.5% | [2] -2.6% | [3] 2.7% | [4] 19.8% | [5] 19.3% | [6] 20.2%

OCCn1c2ccccc2c2ccccc21
inactive: [1] 20.2% | [2] -2.65% | [3] 18.6% | [4] -17.2% | [5] 14% | [6] -0.7%

NC(=O)CCC1CCCCN1 (stereo not given)
inactive: [1] 27.2% | [2] 18.8% | [3] 6.5% | [4] 5.7% | [5] 1.85% | [6] 2.2%

N/N=C1/CCCc2nonc21
inactive: [1] -19.7% | [2] -17.1% | [3] -29.4% | [4] -22.2% | [5] -25.4% | [6] -48.4%

O=C(O)/C(Cc1ccnc2ccccc12)=N\O
inactive: [1] -1.35% | [2] 2.7% | [3] -15.4% | [4] -0.05% | [5] -22.7% | [6] 0.4%

CCOC(=O)CCc1ccc(NC(=O)/C=C/c2ccc([N+](=O)[O-])o2)cc1
inactive: [1] 55% | [2] 29.1% | [3] 56.3% | [4] 53.8% | [5] 34.8% | [6] 36.7%

COC(=O)C1=Cc2cc(OC)c(OC)cc2[C@H](c2ccc(OC)c(OC)c2)C1C(=O)OC (stereo not given in full)
inactive: [1] -6.8% | [2] -11.7% | [3] -31.4% | [4] 0.95% | [5] 18.2% | [6] 1.45%

CC1(C)CCCC/C1=N\NC(N)=O
inactive: [1] -12.6% | [2] -20.4% | [3] -8% | [4] -6.15% | [5] -9.6% | [6] -14.8%

O=C1CCC(=O)N1n1c(Cc2ccc(Cl)cc2)n[nH]c1=O
inactive: [1] 17.4% | [2] 8.5% | [3] 19.1% | [4] 4.85% | [5] 12.8% | [6] -44.6%

O=c1c2ccccc2[nH]c2ccc(Cl)cc12
inactive: [1] 47.6% | [2] 13.9% | [3] 24.9% | [4] 21.6% | [5] -9.65% | [6] 61.1%

CC(C(=O)n1c2ccccc2c2ccccc21)N(c1ccccc1)c1ccccc1 (stereo not given)
inactive: [1] -16.8% | [2] -15.1% | [3] -30.2% | [4] 9.15% | [5] -29.4% | [6] -19.6%
